The list is not random: actives were taken first. Their share in the collection is about 6.2%.
KinaseGlo FLuc = Kinase-Glo luciferase inhibition (counter-screen); Q27757; actives 0.28% (n = 200,000); Potency, µM (highest dose often 38.3 µM), for the others: top-dose activity change, negative = inhibition, actives largely listed as inhibitors; Kinase-Glo luciferase, ATP luminescence, 8 min; note: nearly all actives have a fitted effect of over 60% in size
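Compounds were added to a substrate mix at pH 7.2 (50 mM imidazole, 10 uM ATP, within the enzyme's linear range), followed by Kinase-Glo detection reagent; luminescence was measured after 8 minutes at ambient temperature.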
VP16 counter = Gal4-VP16 reporter inhibition counter-screen. Drosophila S2 Gal4-VP16 UAS-luciferase, luminescence, 20 h. Potency, µM (top dose mostly 53.6 µM), for the others: at the top dose activity, negative = inhibition, actives largely listed as inhibitors. actives 3.5% (n = 310,000). AID 2546;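 note: Gal4-VP16 expression switched on by copper sulfate through the metallothionein promoter; nearly all actives have a fitted effect of over 50% in size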
RORg inh = ROR gamma (mouse) transcription inhibition. P51450. Drosophila S2 Gal4-RORgamma UAS-luciferase reporter, 20 h. Potency, µM (titrated, usually from 53.6 µM), inactives show at the highest dose activity change, negative = inhibition, actives largely listed as inhibitors. actives 5.4% (n = 310,000). AID 2551; note: nearly all actives have a fitted effect of over 60% in size
Target sequence (P51450 whole entry, looked up, the tested form may be a part): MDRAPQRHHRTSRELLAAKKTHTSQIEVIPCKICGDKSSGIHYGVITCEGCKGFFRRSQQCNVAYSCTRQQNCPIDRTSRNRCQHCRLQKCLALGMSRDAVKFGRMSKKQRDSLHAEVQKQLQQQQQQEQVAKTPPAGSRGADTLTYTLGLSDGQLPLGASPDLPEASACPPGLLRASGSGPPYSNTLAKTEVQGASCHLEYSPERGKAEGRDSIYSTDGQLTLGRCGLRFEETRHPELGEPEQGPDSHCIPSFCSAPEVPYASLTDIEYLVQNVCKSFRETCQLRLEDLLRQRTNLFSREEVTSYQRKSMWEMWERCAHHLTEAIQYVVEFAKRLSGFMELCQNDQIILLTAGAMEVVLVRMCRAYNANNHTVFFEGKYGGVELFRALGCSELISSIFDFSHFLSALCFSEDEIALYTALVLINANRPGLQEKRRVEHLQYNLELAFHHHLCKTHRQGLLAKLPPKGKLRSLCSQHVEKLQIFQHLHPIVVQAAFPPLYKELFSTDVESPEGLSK
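Stably transfected Drosophila Schneider cells are the test system, with ROR gamma fused to Gal4 and luciferase under UAS control; luminescence is read after 20 hr of 700 uM copper sulfate induction at ambient temperature.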
Numbers without * were called inactive; [ ] = another dose, or the depositor's remark. Calls come from the whole dose curve; as a rule, active = well fitted curve in the direction sought with a large enough effect; inconclusive = small, poorly fitted or top-dose-only effect, or another doubt; inactive = no such curve, though single readings can be large; an effect the other way counts as inactive or inconclusive. % is set by controls: 0 for no effect and ±100 for the full control effect; potency is the fitted concentration of half-maximal effect.

For CCOC(=O)C1=C(C)Nc2nc3ccccc3n2C1c1ccccc1 (stereo unspecified) the results were KinaseGlo FLuc 4%, VP16 counter 5% and RORg inh -21%.
For CC(=O)c1c(C)[nH]c(C(=O)OCc2ccccc2)c1C the results were KinaseGlo FLuc -3%, VP16 counter -14% and RORg inh 14%.
For COc1cccc(C=Nc2cccc3c(=O)[nH][nH]c(=O)c23)c1O the results were KinaseGlo FLuc inconclusive, VP16 counter -26% and RORg inh -9%.
Cn1c(-c2cnn(-c3ccccc3)c2-n2cccc2)n[nH]c1=S was read as KinaseGlo FLuc 7%, VP16 counter -15% and RORg inh inconclusive.
For COc1cccc(/C=C/C(=O)OCC(=O)NCc2ccco2)c1OC the results were KinaseGlo FLuc 1%, VP16 counter -16% and RORg inh 22%.
For O=[N+]([O-])c1ccc2nccn2c1 the results were KinaseGlo FLuc -2%, VP16 counter -7% and RORg inh 1%.
Screening CC(C)(C)NC(=O)CN(Cc1ccccc1)S(=O)(=O)c1ccccc1 returned VP16 counter 1% and RORg inh 0%.
CCOC(=O)c1c(C)[nH]c(C)c1S(=O)(=O)NCC1CCN(Cc2cccc(F)c2)CC1 was read as VP16 counter -16% and RORg inh -19%.
Cc1nn(-c2ccccc2)c(N)c1N=Nc1ccccc1 was read as KinaseGlo FLuc -1%, VP16 counter -6% and RORg inh -38%.
For Cc1ccc(-c2csc(Cc3nc(-c4cc5ccccc5oc4=O)cs3)n2)cc1 the results were KinaseGlo FLuc -7%, VP16 counter -27% and RORg inh 38%.
For CC[C@H](C)[C@H](NC(=O)[C@H](Cc1ccc(O)cc1)NC(=O)[C@@H](NC(=O)[C@H](CCCNC(=N)N)NC(=O)[C@@H](N)CC(=O)O)C(C)C)C(=O)N[C@@H](Cc1cnc[nH]1)C(=O)N1CCC[C@H]1C(=O)N[C@@H](Cc1ccccc1)C(=O)N[C@@H](Cc1cnc[nH]1)C(=O)N[C@@H](CC(C)C)C(=O)N[C@@H](CC(C)C)C(=O)N[C@H](C(=O)N[C@@H](Cc1ccc(O)cc1)C(=O)N[C@@H](CO)C(=O)O)C(C)C the results were VP16 counter -11% and RORg inh 13%.
Cc1ccc(-c2cccc(NC(=O)C3C(C(=O)O)[C@@H]4C=C[C@H]3C4)c2)o1 (stereo partly specified) was read as KinaseGlo FLuc 0%, VP16 counter -1% and RORg inh 35%.
`O=C(CN1C(=O)C2C3CCC(C3)C2C1=O)OCC(=O)c1ccc(Br)cc1` (stereo unspecified) gave VP16 counter 3% and RORg inh 10%.
COc1ccc(C2CC(c3ccc(OC)cc3)n3nc(NC(=O)c4cccs4)nc3N2)cc1 (stereo unspecified) was read as KinaseGlo FLuc -3%, VP16 counter inconclusive and RORg inh 5µM*.
O=[N+]([O-])c1ccc(N2CCN(c3ccc([N+](=O)[O-])cc3CO)CC2)c(CO)c1 was read as VP16 counter 6.3µM* and RORg inh inconclusive.
`CNC(=O)c1[nH]cnc1C(=O)N[C@@H](C)C(=O)OC(C)(C)C` gave VP16 counter -1% and RORg inh -42%.
`COc1ccc(CNC(=O)c2ccc(C(C)(C)C)cc2)cc1` gave KinaseGlo FLuc 1%, VP16 counter -14% and RORg inh 2%.
CCOC(=O)N1CCN(C(=O)c2cccc(-n3c(=S)[nH]c4cc(Cl)ccc4c3=O)c2)CC1 was read as KinaseGlo FLuc 1%, VP16 counter -9% and RORg inh 11µM*.
`CCCn1c(SCC(=O)NC(C)C23CC4CC(CC(C4)C2)C3)n[nH]c1=O` (stereo unspecified) gave KinaseGlo FLuc 18%, VP16 counter 7% and RORg inh 1%.
For N=c1ccn2c(n1)O[C@@H]1[C@H](O)[C@H](CO)O[C@@H]12 the results were KinaseGlo FLuc -1%, VP16 counter -9% and RORg inh -32%.
COc1ccc(CCn2c(=O)c3cccnc3n(Cc3cccc([N+](=O)[O-])c3)c2=O)cc1OC was read as KinaseGlo FLuc -1%, VP16 counter 9% and RORg inh -2%.
Screening COc1ccccc1CNCC(O)Cn1c2ccccc2c2ccccc21 (stereo unspecified) returned KinaseGlo FLuc -1%, VP16 counter inconclusive and RORg inh inconclusive.
Screening Cc1ccccc1OCCCn1c(=O)sc2ccccc21 returned KinaseGlo FLuc -7%, VP16 counter 10µM* and RORg inh 2.8µM*.
`COc1ccc(-c2nc(CSCC(=O)NCc3ccc4c(c3)OCO4)c(C)o2)cc1OC` gave KinaseGlo FLuc 8%, VP16 counter 3% and RORg inh 45%.
`CCCOc1ccc(C(=O)NNC(=S)NC(=O)c2ccccc2)cc1` gave VP16 counter inconclusive and RORg inh 10µM*.
Screening Cc1cc(NC(=O)c2ccc(S(=O)(=O)N3CCc4ccccc43)cc2)no1 returned KinaseGlo FLuc 1%, VP16 counter inconclusive and RORg inh 11µM*.
`Cc1ccc(C)c(N(C(=O)c2snc(C(N)=O)c2N)C(C(=O)NCC2CCCO2)c2ccc(C)o2)c1` (stereo unspecified) gave VP16 counter -2% and RORg inh -2%.
Screening CC(Nn1cnnc1)c1cc(Cl)ccc1O (stereo unspecified) returned KinaseGlo FLuc -1%, VP16 counter 2% and RORg inh -1%.
CC(C)C(NC(=O)c1ccc(Br)cc1)C(=O)NC1=NCCS1 (stereo unspecified) was read as KinaseGlo FLuc -1%, VP16 counter 7% and RORg inh -2%.
For O=[N+]([O-])c1ccc(Nc2ccccc2)c2nonc12 the results were VP16 counter -9% and RORg inh 23%.
For O=C(/C=C/c1ccccc1)N1CCN(Cc2nc3ccccc3c(=O)[nH]2)CC1 the results were KinaseGlo FLuc 4%, VP16 counter 4% and RORg inh 18%.
Screening COC(=O)c1c(C)oc2ccc(N(C(=O)c3ccncc3)S(=O)(=O)c3ccc(C)cc3C)cc12 returned KinaseGlo FLuc -3%, VP16 counter 4.5µM* and RORg inh inconclusive.
Screening CCOC(=O)C1(CC/C(C)=N\NC(N)=O)CC(C)OC1=O (stereo unspecified) returned KinaseGlo FLuc -3%, VP16 counter inconclusive and RORg inh -2%.
S=c1[nH]nc([C@@H]2C[C@H]2c2ccccc2)n1-c1ccccc1Cl was read as VP16 counter 10µM* and RORg inh 1.4µM*.
Screening O=C1[C@@H]2[C@H]3[C@H](O)[C@H](O)C/C(=N/OC[C@@H](O)COCc4ccco4)[C@@H]3CC[C@H]2C(=O)N1c1ccc(F)cc1F returned VP16 counter -5%[10 µM] and RORg inh -14%[10 µM].
CCNC(=S)N/N=C1\C(=O)c2cccc3cccc1c23 was read as KinaseGlo FLuc -3%, VP16 counter 4.5µM* and RORg inh 3.2µM*.
`CCCCC(=O)N1CCN(c2nc3ccc(OCC)cc3s2)CC1` gave VP16 counter -9% and RORg inh 3%.
For O=C(C/C=N\OCc1ccc([N+](=O)[O-])cc1)Nc1ccc(Br)cc1 the results were KinaseGlo FLuc -1%, VP16 counter 3% and RORg inh 3%.
For O=c1c2cnn(-c3ccccc3)c2nc(-c2cccs2)n1-c1cccc(Cl)c1 the results were KinaseGlo FLuc -2%, VP16 counter -4% and RORg inh 42%.
`COc1ccc2[nH]c(=O)cc(C(=O)O)c2c1` gave KinaseGlo FLuc 2%, VP16 counter -3% and RORg inh 0%.
For O=C(NNc1nc(-c2ccc(Br)cc2)cs1)c1ccco1 the results were KinaseGlo FLuc 0%, VP16 counter inconclusive and RORg inh 5.6µM*.
C=CCn1c(=S)[nH]c2sc3c(c2c1=O)CCC3 was read as KinaseGlo FLuc -1%, VP16 counter inconclusive and RORg inh 0.1µM*.
For COC(=O)c1nn(-c2ccc3c(c2)OCO3)cc1O the results were KinaseGlo FLuc inconclusive, VP16 counter -26% and RORg inh -21%.
CN(C)C(=O)c1ccc(-c2ccc3ncnc(NCc4cccs4)c3c2)cc1 was read as VP16 counter -3% and RORg inh 1%.
